Experimental data from PubChem BioAssay AID1839 (Johns Hopkins Ion Channel Center, 2009).
Hit rate of the full screen: of about 2,400 compounds, about 220 (9.2%) were called active. The sample holds actives, similar compounds and a random draw of the others, so the mix is not that of the screen. Values without a mark were called inactive.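 The calls were made as follows: active = signal change above the mean of dofetilide-free buffer controls plus 3 SD, so a positive margin; inactive = the rest.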

Assay: thallium signal changes without hERG – cell-based, CHO-K1 parental line, FluxOR thallium flux, counter-screen for hERG block protection project, confirmation (AID 1839);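 also: compounds applied alone with no dofetilide to cells lacking hERG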
Details: CHO-K1 parental cells, FluxOR thallium flux fluorescence; at 10 µM

Q: For `COc1cccc(N=Nc2ccc(O)c3ncccc23)c1`, which signal change vs control minus 3*SD hit threshold (margin above threshold, higher = more increase) is on record?
A: -23.6%

Q: For `CCCCOC(=O)Cn1c2ccc(OC)cc2c2nc3ccccc3nc21`, which signal change vs control minus 3*SD hit threshold (margin above threshold, higher = more increase) is on record?
A: -28.3%

Q: Which signal change vs control minus 3*SD hit threshold (margin above threshold, higher = more increase) does the source give for `C/C(=N\NC(=S)Nc1c(C)cccc1C)c1cc2ccccc2o1` here?
A: -26%

Q: Which signal change vs control minus 3*SD hit threshold (margin above threshold, higher = more increase) does the source give for `O=C(c1cccs1)N1CCN(C23CC4CC(CC(C4)C2)C3)CC1` here?
A: -34.9%

Q: With `C/C(=N\NC(N)=S)c1ccncc1` as the molecule, how does the signal change vs control minus 3*SD hit threshold (margin above threshold, higher = more increase) read?
A: -26.5%

Q: Which signal change vs control minus 3*SD hit threshold (margin above threshold, higher = more increase) does the source give for `CCc1ccc(NC(=S)Nc2cccc(OC)c2)cc1` here?
A: -32.4%

Q: With `NNC(=O)CNc1ccccc1Cl` as the molecule, how does the signal change vs control minus 3*SD hit threshold (margin above threshold, higher = more increase) read?
A: -26%

Q: For `O=C(NC(=S)N1CCc2ccccc21)c1ccc(Br)o1`, which signal change vs control minus 3*SD hit threshold (margin above threshold, higher = more increase) is on record?
A: -18.4%

Q: With `CCc1nccn1S(=O)(=O)c1ccc2ccc(C)cc2c1` as the molecule, how does the signal change vs control minus 3*SD hit threshold (margin above threshold, higher = more increase) read?
A: -33.5%

Q: With `CC(C)(C)NC(=O)C(=O)NNC(=O)c1ccc(C(C)(C)C)cc1` as the molecule, how does the signal change vs control minus 3*SD hit threshold (margin above threshold, higher = more increase) read?
A: 1.9% (active)

Q: With `CC1CCCCC1n1c(=S)[nH]c2ccccc2c1=O` (stereo unspecified) as the molecule, how does the signal change vs control minus 3*SD hit threshold (margin above threshold, higher = more increase) read?
A: -13.4%

Q: Which signal change vs control minus 3*SD hit threshold (margin above threshold, higher = more increase) does the source give for `O=C(NC(=S)Nc1ccccc1)c1cccs1` here?
A: -16.6%

Q: For `O=C(NCC(c1cccs1)N1CCOCC1)c1cc(S(=O)(=O)N2CCOCC2)ccc1F` (stereo unspecified), which signal change vs control minus 3*SD hit threshold (margin above threshold, higher = more increase) is on record?
A: -28.4%

Q: Which signal change vs control minus 3*SD hit threshold (margin above threshold, higher = more increase) does the source give for `CS(=O)(=O)N1CCN(c2ccccc2NC(=O)Nc2cccc(Cl)c2)CC1` here?
A: -32.6%

Q: For `COC(=O)c1ccc(-n2c(C)nc(=O)c(-c3ccccc3)c2C)cc1`, which signal change vs control minus 3*SD hit threshold (margin above threshold, higher = more increase) is on record?
A: -20.1%

Q: Which signal change vs control minus 3*SD hit threshold (margin above threshold, higher = more increase) does the source give for `COc1ccc(NC(=S)NC(=O)c2ccc(Br)o2)cc1` here?
A: -13.4%

Q: With `NC(=O)c1nn2c(C(F)(F)F)cc(-c3ccccc3)nc2c1Br` as the molecule, how does the signal change vs control minus 3*SD hit threshold (margin above threshold, higher = more increase) read?
A: -26%

Q: Which signal change vs control minus 3*SD hit threshold (margin above threshold, higher = more increase) does the source give for `S=c1[nH]nc(CSc2nc3ccccc3s2)n1C1CCCCC1` here?
A: -26.3%

Q: For `S=c1nc[nH]c2c1sc1nc(N3CCOCC3)c3c(c12)CCCC3`, which signal change vs control minus 3*SD hit threshold (margin above threshold, higher = more increase) is on record?
A: 1.1% (active)

Q: Which signal change vs control minus 3*SD hit threshold (margin above threshold, higher = more increase) does the source give for `Cc1ccc(NC(=O)C2C3CCC(O3)C2C(=O)O)cc1C` (stereo unspecified) here?
A: -26%

Q: Which signal change vs control minus 3*SD hit threshold (margin above threshold, higher = more increase) does the source give for `O=C(COC(=O)c1cnccn1)c1ccc(Cl)cc1` here?
A: -30.4%

Q: With `Cn1c(=O)c2c(nc(Cl)n2CC(=O)N2CCCCC2)n(C)c1=O` as the molecule, how does the signal change vs control minus 3*SD hit threshold (margin above threshold, higher = more increase) read?
A: -27.9%

Q: For `O=C1CC(N2CCN(c3ccccc3Cl)CC2)C(=O)N1c1ccc(F)cc1` (stereo unspecified), which signal change vs control minus 3*SD hit threshold (margin above threshold, higher = more increase) is on record?
A: -20.8%

Q: With `Cc1nnc(NC(=O)C2CCCN(S(=O)(=O)c3ccccc3C(F)(F)F)C2)s1` (stereo unspecified) as the molecule, how does the signal change vs control minus 3*SD hit threshold (margin above threshold, higher = more increase) read?
A: -12.2%

Q: For `Cc1sc2nc[nH]c(=S)c2c1-c1ccccc1`, which signal change vs control minus 3*SD hit threshold (margin above threshold, higher = more increase) is on record?
A: 9.4% (active)

Q: Which signal change vs control minus 3*SD hit threshold (margin above threshold, higher = more increase) does the source give for `COc1cccc(OCC(=O)NNC(=O)C(=O)Nc2ccc(OC)cc2OC)c1` here?
A: -21.1%

Q: With `CCOc1cc(N2CCOCC2)c(OCC)cc1NC(=O)Cc1ccccc1` as the molecule, how does the signal change vs control minus 3*SD hit threshold (margin above threshold, higher = more increase) read?
A: -13.5%

Q: With `Cn1cc([N+](=O)[O-])c(C(=O)NCc2cc3cc(Cl)ccc3[nH]2)n1` as the molecule, how does the signal change vs control minus 3*SD hit threshold (margin above threshold, higher = more increase) read?
A: -24.3%

Q: With `S=c1[nH]c(-c2ccc(Cl)cc2)cs1` as the molecule, how does the signal change vs control minus 3*SD hit threshold (margin above threshold, higher = more increase) read?
A: 61.6% (active)

Q: With `CCn1c(O)c(N=NC2=NC(=O)CS2)c2cc(C)ccc21` as the molecule, how does the signal change vs control minus 3*SD hit threshold (margin above threshold, higher = more increase) read?
A: -27.3%

Q: With `C=CCSc1nc2sc3c(c2c(=O)n1CC)CCc1ccccc1-3` as the molecule, how does the signal change vs control minus 3*SD hit threshold (margin above threshold, higher = more increase) read?
A: -22.2%

Q: With `Cc1ccc(Nc2nc(C)cs2)cc1` as the molecule, how does the signal change vs control minus 3*SD hit threshold (margin above threshold, higher = more increase) read?
A: -10.7%

Q: Which signal change vs control minus 3*SD hit threshold (margin above threshold, higher = more increase) does the source give for `Oc1c(Br)cc(Br)cc1C=Nc1cccc2ncccc12` here?
A: -0.4%

Q: With `O=C1C2CC=CCC2C(=O)N1c1ccc(Cc2ccncc2)cc1` (stereo unspecified) as the molecule, how does the signal change vs control minus 3*SD hit threshold (margin above threshold, higher = more increase) read?
A: -16%

Q: Which signal change vs control minus 3*SD hit threshold (margin above threshold, higher = more increase) does the source give for `N=C1C(=O)OCC1c1cc(Cl)ccc1NC(=O)Nc1ccccc1` (stereo unspecified) here?
A: -31.4%

Q: Which signal change vs control minus 3*SD hit threshold (margin above threshold, higher = more increase) does the source give for `Cc1snnc1C(=O)NC(=S)Nc1ccccc1` here?
A: 5.3% (active)

Q: For `CCCCNC(=O)c1onc(CSc2nc3ccccc3[nH]2)c1C(=O)NCCCC`, which signal change vs control minus 3*SD hit threshold (margin above threshold, higher = more increase) is on record?
A: -27.7%

Q: With `Cc1ccc(C(C)NC(=O)C2CCCC2)cc1C` (stereo unspecified) as the molecule, how does the signal change vs control minus 3*SD hit threshold (margin above threshold, higher = more increase) read?
A: 0.7% (active)

Q: With `CCOC(=O)c1n[nH]n2c1nc(=S)c1ccccc12` as the molecule, how does the signal change vs control minus 3*SD hit threshold (margin above threshold, higher = more increase) read?
A: 12.1% (active)

Q: For `O=C(NC(=S)Nc1nc2ccc(F)cc2s1)c1ccco1`, which signal change vs control minus 3*SD hit threshold (margin above threshold, higher = more increase) is on record?
A: 47% (active)

Q: With `Cc1ccc(OCCC(=O)OC(C)C(=O)NC2CC2)cc1` (stereo unspecified) as the molecule, how does the signal change vs control minus 3*SD hit threshold (margin above threshold, higher = more increase) read?
A: -26.5%

Q: With `CNC(=S)Nc1sc2c(c1C(=O)OC)CCC2` as the molecule, how does the signal change vs control minus 3*SD hit threshold (margin above threshold, higher = more increase) read?
A: -15.1%

Q: For `CCOC(=O)c1c(-c2ccccc2)csc1NC(=S)NC`, which signal change vs control minus 3*SD hit threshold (margin above threshold, higher = more increase) is on record?
A: -10.9%

Q: Which signal change vs control minus 3*SD hit threshold (margin above threshold, higher = more increase) does the source give for `CCn1ncc(Cl)c1C(=O)NC(=S)Nc1ccccc1Br` here?
A: -0.1%

Q: Which signal change vs control minus 3*SD hit threshold (margin above threshold, higher = more increase) does the source give for `CCc1cccc(C)c1NC(=O)C1=C(C(=O)O)CCCC1` here?
A: -33.6%

Q: Which signal change vs control minus 3*SD hit threshold (margin above threshold, higher = more increase) does the source give for `CC(NC(=O)NC1CCCCC1)c1ccccc1` (stereo unspecified) here?
A: -8.9%

Q: Which signal change vs control minus 3*SD hit threshold (margin above threshold, higher = more increase) does the source give for `Cc1ccc(N/C=C/C(=O)c2cccs2)cc1` here?
A: -25.9%

Q: Which signal change vs control minus 3*SD hit threshold (margin above threshold, higher = more increase) does the source give for `O=C(NC(=S)N1CCc2ccccc21)c1ccccc1Cl` here?
A: 9% (active)

Q: For `O=C(COc1ccc(Cl)cc1)NNC(=O)C(=O)NC1CCCCC1`, which signal change vs control minus 3*SD hit threshold (margin above threshold, higher = more increase) is on record?
A: -26.3%

Q: For `CC(Oc1ccc(Br)cc1)c1nc2c3ccccc3nc(=S)n2[nH]1` (stereo unspecified), which signal change vs control minus 3*SD hit threshold (margin above threshold, higher = more increase) is on record?
A: -25%

Q: Which signal change vs control minus 3*SD hit threshold (margin above threshold, higher = more increase) does the source give for `S=c1[nH]cnc2scc(-c3ccccc3)c12` here?
A: -3.2%
